Data on 34 molecules can be found in PubChem BioAssay (NCATS).

Molecules are shown by their SMILES. Results filed as inconclusive are left out. A number with no mark means an inactive call. Activity calls are given as the source filed them. The call rests on the fitted dose curve; in most records, active means well fitted inhibition curve with a large enough effect; inconclusive means small, poorly fitted or top-dose-only effect; inactive means flat fitted curve, though single readings scatter.
On the % scale 0 is the no-effect control and ±100 the full control effect.

Calcium and integrin-binding protein 1 (Homo sapiens), sequence (Q99828 whole entry, looked up): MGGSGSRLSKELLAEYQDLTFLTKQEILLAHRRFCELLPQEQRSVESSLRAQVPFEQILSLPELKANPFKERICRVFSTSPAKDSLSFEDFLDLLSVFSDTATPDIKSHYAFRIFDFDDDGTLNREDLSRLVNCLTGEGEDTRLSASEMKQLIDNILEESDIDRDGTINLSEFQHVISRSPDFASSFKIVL

The assay addresses Calcium and integrin-binding protein 1 (Homo sapiens) (UniProt Q99828). The assay is described as follows: Primary qHTS for Identification of Calcium Integrin Binding Protein 1 (CIB1) Competitor (AID 1508620). Further: top concentration of the series differs between compounds. Particulars: CIB1-GST / FITC-alphaIIb peptide fluorescence polarization; series mostly up to 57.7 µM; activity change, negative = inhibition: at the top concentration. Summed up: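 Fluorescence polarization competition: GST-tagged CIB1 (1 uM final) preincubated with compound 15 min at room temperature, then FITC-labelled alphaIIb peptide (100 nM final) added. After 15 min at room temperature, polarization read at Ex 480/Em 540.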
Consider `COC(=O)Nc1nc2ccc(C(=O)c3ccc(F)cc3)cc2[nH]1`, for which the outcome was inactive.
On to `CC[C@@]1(O)C(=O)OCc2c1cc1n(c2=O)Cc2cc3cc(O)ccc3nc2-1`, for which the result was inactive.
With `CC(=O)OCCN1C(=O)c2c(C)nc3ccc(S(=O)(=O)N4CCOCC4)cc3c2C1=O`, the “activity change, negative = inhibition” value is 0.178%.
The same measure, in the same setting: the result for `Cc1cc(Nc2cc(NC(=O)c3c(Cl)cccc3Cl)ccn2)nc(N)n1` reads -7.4%; that for `CC(C)[C@H](C(=O)Nc1ccc(C(=O)NO)cc1)c1ccccc1`, 2.11%.
As for `Cc1cc(Nc2cc(N3CCN(C)CC3)nc(Sc3ccc(NC(=O)C4CC4)cc3)n2)n[nH]1`, the outcome was inactive.
In the case of `C=CC(=O)Nc1cc2c(Nc3ccc(F)c(Cl)c3)ncnc2cc1C#CC(C)(C)N1CCN(C)CC1`, the “activity change, negative = inhibition” value was -3.31%.
For `CC(C)(C)c1cc(NC(=O)Nc2ccc(-c3cn4c(n3)sc3cc(OCCN5CCOCC5)ccc34)cc2)no1`, the result was inactive.
Still for that read-out and setting: the result for `COCCOc1ccc2c(c1)ncn2-c1ccc2cccc(N3CCC(N)CC3)c2n1` reads “inactive”; that for `c1nc2nc(Nc3ccc(N4CCOCC4)cc3)nc(NC3CCCCC3)c2[nH]1`, “inactive”.
In the case of `COc1cccc2nc(-c3cccs3)nc(NN3C(=O)C=C(C)C3=O)c12`, the “activity change, negative = inhibition” value is -30.4% [at 114 µM].
With `c1cc(-c2cnn3cc(-c4ccc(OCCN5CCCCC5)cc4)cnc23)ccn1`, the “activity change, negative = inhibition” value was 7.05%.
`C[C@@H]1COC(Nc2ccc3ncnc(Nc4ccc(OCc5nccs5)c(Cl)c4)c3c2)=N1`: the outcome was inactive.
Consider `CC[C@@H]1C(=O)N(C)c2cnc(Nc3ccc(C(=O)NC4CCN(C)CC4)cc3OC)nc2N1C1CCCC1`, for which the “activity change, negative = inhibition” value is -4.22%.
As to `O=c1[nH]c(=O)n(C2CCCO2)cc1F` (centres undefined), the “activity change, negative = inhibition” value is 0.49% [at 114 µM].
The same measure, in the same setting: the result for `CN1CCN(c2cc(C(=O)Nc3ccc4c(c3)-c3c(c(C(N)=O)nn3-c3ccc(F)cc3)CC4)c(Cl)cn2)CC1` reads 6.66%.
As to `CCc1c2c(nc3ccc(O)cc13)-c1cc3c(c(=O)n1C2)COC(=O)[C@]3(O)CC`, the result was inactive.
The same measure, in the same setting: then `N#CCNC(=O)c1ccc(-c2ccnc(Nc3ccc(N4CCOCC4)cc3)n2)cc1`, with “inactive”.
Still for that read-out and setting: then `Nc1cccc(-c2cc3c(Oc4cccc(O)c4)ncnc3[nH]2)c1`, with “inactive”; and `C[C@]12CC[C@H](O)CC1=CCC1C2CC[C@]2(C)C(n3cnc4ccccc43)=CCC12` (some centres undefined), with “inactive”.
The same measure, in the same setting: then `Cc1c(NC(=O)OC[C@@H]2COCCN2)cn2ncnc(Nc3ccc4c(cnn4Cc4cccc(F)c4)c3)c12`, with “inactive”.
For `CC(C)c1ccc(Cn2ccc3c4c(N)nc(NC5CC5)nc4ccc32)cc1`, the “activity change, negative = inhibition” value was -1.15%.
Turning to `Cc1ccc(C(N)=O)cc1Nc1nccc(-c2cn(C(C)C)c3cnccc23)n1`, the “activity change, negative = inhibition” value is 0.966% [at 114 µM].
The same measure, in the same setting: the result for `O=C(O)c1ccc2cc(-c3ccc(O)c(C45CC6CC(CC(C6)C4)C5)c3)ccc2c1` reads -2.29%.
`NC(=O)Nc1cc(-c2cccc(F)c2)sc1C(=O)N[C@H]1CCCNC1`: the outcome was inactive.
Turning to `C[C@@]12O[C@@H](C[C@]1(O)CO)n1c3ccccc3c3c4c(c5c6ccccc6n2c5c31)CNC4=O`, the “activity change, negative = inhibition” value was -7.43%.
Consider `Cc1nc(Nc2n[nH]c3c2CN(C(=O)N[C@H](CN(C)C)c2ccccc2)C3(C)C)c2sccc2n1`, for which the outcome was inactive.
In the case of `C[C@@H]1CN(CC(=O)Nc2ccc3c(c2)Cc2cccc(-c4cc(=O)cc(N5CCOCC5)o4)c2S3)C[C@H](C)O1`, the “activity change, negative = inhibition” value was -3.82%.
For `Nc1cc(C(F)(F)F)c(-c2cc(N3CCOCC3)nc(N3CCOCC3)n2)cn1`, the outcome was inactive.
`CCN(CC)CCCCNc1ncc2cc(-c3cc(OC)cc(OC)c3)c(NC(=O)NC(C)(C)C)nc2n1`: the “activity change, negative = inhibition” value was -2.73%.
`Nc1ccccc1NC(=O)c1ccc(CNC(=O)OCc2cccnc2)cc1`: the result was inactive.
On to `CCN1CCN(Cc2ccc(-c3cc4c(N[C@H](C)c5ccccc5)ncnc4[nH]3)cc2)CC1`, for which the “activity change, negative = inhibition” value was -0.363%.
`CC(C)C[C@H](NC(=O)CNC(=O)c1cc(Cl)ccc1Cl)B(O)O`: the “activity change, negative = inhibition” value is -0.746%.
The same measure, in the same setting: then `COc1cc2ncn(-c3cc(OCc4ccccc4C(F)(F)F)c(C(N)=O)s3)c2cc1OC`, with -1.15%.
